According to PubChem BioAssay (NCI):
About 83,000 compounds went through this panel and 20% of them were active in at least one assay; those are over-represented in the sample as a whole.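 Percent growth is the endpoint: 0 to 100 indicates growth inhibition (40 means 60% inhibition), 0 means no net growth, and negative values indicate cell death.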 The source made the active and inactive calls. How the source made its calls: active means growth percent below 10; inactive means the rest.

How the values were obtained:
Assay in all cases: NCI-60 one-dose screen, 48 h (100 = growth as untreated, 0 = no growth, -100 = all killed)
Conditions in all cases: 10 µM
[1] = test system: T-47D breast
[2] = test system: BT-549 breast
[3] = test system: MDA-MB-435 melanoma
[4] = test system: SW-620 colon
[5] = test system: MCF7 breast
[6] = test system: HCT-116 colon
[7] = test system: HCC-2998 colon
[8] = test system: KM12 colon

Measured: growth

O=[N+]([O-])C1CC2C=CC1C2 (stereo not drawn)
inactive: [1] 93% | [2] 97.3% | [3] 92.7% | [4] 103% | [5] 92.1% | [6] 107% | [7] 102% | [8] 104%

C[C@]12CC[C@H]3[C@@H](CC=C4C[C@@H](O)CC[C@@]43C)[C@@H]1CC[C@@H]2C(=O)C/C=N/O
inactive: [1] 77.2% | [2] 90.2% | [3] 97.1% | [4] 102% | [5] 95.6% | [6] 79.1% | [7] 94.1% | [8] 96.6%

CC(C)C[C@H](NC(=O)Cn1ccc2ccccc2c1=O)B(O)O
inactive: [1] 39.6% | [2] 58.4% | [4] 42.8% | [5] 31.4% | [6] 32.3% | [7] 72.2% | [8] 93.4%
active: [3] 3.38%

CCOC(=O)c1cc(-c2ccccc2)nc(N)n1
inactive: [1] 114% | [2] 103% | [3] 102% | [4] 103% | [5] 87.6% | [6] 104% | [7] 109% | [8] 110%

CCN(CC)CCOC(=O)c1ccc(NC(=O)Nc2cccc(Cl)c2)cc1
inactive: [1] 87.1% | [2] 92.9% | [3] 103% | [4] 104% | [5] 95% | [6] 95% | [7] 99.7% | [8] 98%

O=C1CC(c2cccc(-c3cccnc3)c2)=Nc2ccc(Br)cc2N1
inactive: [3] 43.5% | [4] 81.8% | [5] 23.6% | [6] 23% | [7] 74.8% | [8] 49.4%
active: [1] -11.6% | [2] -3.46%

COc1cc(C2C=C(c3ccc(Cl)cc3)N=C3SC(C)=CN32)cc(OC)c1OC (stereo not drawn)
inactive: [1] 72.2% | [2] 88.5% | [3] 72.9% | [4] 94.5% | [5] 67.6% | [6] 50.3% | [7] 101% | [8] 94.1%

CCOC(=O)c1ccc(NC(=O)Nc2nncs2)cc1
inactive: [1] 49.3% | [2] 13.7% | [4] 18% | [5] 21.7% | [6] 12.6% | [7] 18.8% | [8] 12.4%
active: [3] -41.3%

O=[N+]([O-])c1ccc(Br)o1
inactive: [1] 91.3% | [2] 97% | [3] 109% | [4] 109% | [5] 95.7% | [6] 101% | [7] 95% | [8] 99.1%

COc1cc(-c2cc(-c3ccc(C)cc3)nc3nc(N)[nH]c(=O)c23)ccc1Oc1ccnc2cc(Cl)ccc12
inactive: [1] 69.6% | [2] 112% | [3] 85.3% | [4] 98.2% | [5] 51.2% | [6] 88.8% | [7] 79.5% | [8] 67%

COc1cc(C2C=C(c3ccc(Cl)c(Cl)c3)N=C3SC(C)=CN32)cc(OC)c1OC (stereo not drawn)
inactive: [1] 51.1% | [2] 58.7% | [3] 46.6% | [4] 50.6% | [5] 24.6% | [7] 90.7% | [8] 65.1%
active: [6] -25.8%

Cc1ccc(S(=O)(=O)N2CCc3ccccc3CC2)cc1
inactive: [1] 63.1% | [2] 64.7% | [3] 101% | [4] 97.6% | [5] 60.7% | [6] 68.5% | [7] 91% | [8] 94.3%

Oc1ccc(/C=N\Nc2ccccn2)c(O)c1
inactive: [1] 33.7% | [2] 23.7% | [3] 34.2% | [4] 35.3% | [7] 23.9% | [8] 38.4%
active: [5] 0.224% | [6] 4.54%

COc1c(C)c(C)c(OC)c2c1[nH]c(=O)c1c3cccnc3cn21
inactive: [1] 94.9% | [2] 124% | [3] 110% | [4] 99.3% | [5] 88.5% | [6] 104% | [7] 120% | [8] 106%

O=c1c2cccc3c(Nc4ccc(Br)cn4)ccc(c32)c2nc3ccccc3n12
active: [5] 4.15%
inactive: [1] 18.9% | [2] 84.4% | [3] 97% | [4] 94.8% | [6] 88.2% | [7] 74.8% | [8] 77.2%

C[N+]1(CC2CO2)CCCCCC1 (stereo not drawn)
inactive: [1] 116% | [2] 116% | [3] 102% | [4] 106% | [5] 107% | [6] 103% | [7] 112% | [8] 93.9%

Cc1ccc(-n2c(-c3cc4c([nH]c5ccccc54)c(-c4cccc(O)c4)n3)n[nH]c2=S)cc1
inactive: [1] 20.4% | [4] 10.5%
active: [2] -35.7% | [3] 1.24% | [5] 2.88% | [6] 3.29% | [7] -52.5% | [8] 5%

CC(=O)Nc1ccc2c(c1)C(N1CC3CCC(CC3)C1)c1ccccc1-2 (stereo not drawn)
inactive: [1] 66.6% | [2] 126% | [3] 99.4% | [4] 83.8% | [5] 96.7% | [6] 71.9% | [7] 99.5% | [8] 80.7%

CCCCCCN=C(N)CCCCCCCCCCC(N)=NCCCCCC
inactive: [1] 12.2% | [2] 39.4% | [3] 38.9% | [4] 22.4% | [5] 14.9% | [6] 16.5% | [7] 35.7% | [8] 34.8%

C/C=C\COc1cc(C)c(Cl)cc1Cl
inactive: [1] 105% | [2] 126% | [3] 98% | [4] 96.2% | [5] 98.4% | [6] 110% | [7] 118% | [8] 109%

Cc1ccccc1C1=N[C@@H](Cc2ccccc2)C(=O)c2c(nc3ccccn23)N1
inactive: [1] 104% | [2] 96.9% | [3] 98.8% | [4] 103% | [5] 84.9% | [6] 86.9% | [7] 99.9% | [8] 108%

COc1ccc(-c2nnc(SC/C(=N\O)c3ccccc3)o2)cc1
inactive: [1] 91.8% | [2] 100% | [3] 106% | [4] 103% | [5] 104% | [6] 91.6% | [7] 94% | [8] 86.2%

CCc1ccc(-c2nnc(COc3ccc(-c4nc5ccc(C)cc5[nH]4)cc3OC)o2)cc1
inactive: [1] 15% | [2] 38.8% | [3] 36.8% | [4] 86.7% | [5] 30.6% | [6] 37.1% | [7] 97.9% | [8] 50.9%

CCN1CCN(c2nc(NNC(=O)c3cccc(OC)c3)nc(N3CCN(C(c4ccccc4)c4ccccc4)CC3)n2)CC1
inactive: [1] 47.9% | [2] 63.3% | [3] 19.5% | [4] 69.5% | [5] 12.8% | [6] 26.7% | [8] 25.7%
active: [7] -16.4%

COc1cc(-c2nc3ccccc3[nH]2)ccc1OCc1nnc(-c2ccc(Br)cc2)o1
inactive: [1] 68.4% | [2] 98.4% | [3] 81% | [4] 102% | [5] 53.6% | [6] 59.9% | [7] 102% | [8] 69.2%

O=NN(CC(=O)N/N=C/C=C\c1ccccc1)CC(=O)N/N=C/C=C/c1ccccc1
inactive: [1] 89% | [2] 123% | [3] 103% | [4] 104% | [5] 69.6% | [6] 96.2% | [7] 119% | [8] 109%
